PubChem BioAssay

Assay: viability profiling in RPMI8226 myeloma cells – cell-based, resazurin fluorescence, basal, 24 h, PK04 Diversity Set, profiling panel (AID 1180);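 note: RPMI8826 multiple myeloma cell line at 5000 cells per well; test concentration not given here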
Settings: higher = more signal
For `COCCOC(=O)N1C(=O)[C@@]2(c3cc(C#CCNC(N)=O)ccc31)[C@H](C(=O)Nc1nc3ccccc3s1)[C@H]1C(=O)O[C@H](c3ccccc3)[C@H](c3ccccc3)N1[C@@H]2c1ccc(OCCO)cc1`, the z-score was -0.397. `CC(C)OC(=O)C=C1C[C@@H](c2ccccn2)O[C@@H](c2ccccn2)O1` showed a z-score of -0.474. In the case of `COC(=O)C(CC#Cc1ccc2c(c1)[C@]1(C(=O)N2)[C@H](c2ccc(OCCO)cc2)N2[C@H](c3ccccc3)[C@H](c3ccccc3)OC(=O)[C@H]2[C@@H]1C(=O)N1CCc2cc(OC)c(OC)cc2C1)C(=O)OC`, the z-score is reported as -0.368. Work on `COc1ccc([Si](C)(C)[C@H]2[C@H](CC(=O)N3Cc4ccccc4C[C@H]3CO)O[C@@]3(C(=O)N(Cc4cccc(N5CCC5=O)c4)c4ccccc43)[C@@H]2C)cc1` yielded a z-score of -2.01. With `COCCCNC(=O)[C@]1(CCC(=O)OC(C)(C)C)N=C(c2ccc(OCCCO)cc2)O[C@@H]1c1ccccc1CN=[N+]=[N-]` the z-score was -0.0741. `COCCOC(=O)N1C(=O)[C@@]2(c3cc(C#CCC(C(=O)OC)C(=O)OC)ccc31)[C@H](c1ccccc1OCCO)N1[C@H](c3ccccc3)[C@H](c3ccccc3)OC(=O)[C@H]1[C@@H]2C(=O)NC[C@H](O)c1ccccc1` showed a z-score of -3.62. `O=C1c2ccccc2[C@](Cc2ccccc2I)(C(=O)NCC(F)(F)F)[C@H](c2ccc(CO)cc2)N1Cc1ccccc1Cl` gave a z-score of 0.417. `COc1cc2c(cc1O)C(c1cccs1)N(C)CC2` (centres undefined) showed a z-score of -0.468. With `C=C[C@@H](COC(=O)OC(C)(C)C)N(Cc1ccc(OC)cc1)S(=O)(=O)c1ccc(Br)cc1` the z-score was -0.918.
